Data from PubChem BioAssay AID602362 (National Center for Advancing Translational Sciences (NCATS), 2012).
This is one part of the list. Records with an inconclusive call do not appear. Calls of active or inactive are those of the source. The call rests on the fitted dose curve; in most records, active means well fitted inhibition curve with a large enough effect; inconclusive means small, poorly fitted or top-dose-only effect; inactive means no such curve, though single readings can be large or run the other way.

What follows are compounds tested against 4'-phosphopantetheinyl transferase Sfp (Bacillus subtilis (strain 168)) (UniProt P39135) (assay: qHTS Assay for Inhibitors of Bacillus subtilis Sfp phosphopantetheinyl transferase (PPTase): Gel Based Assay). Conditions: purified Sfp PPTase, gel-based product detection.
From the text: The covalent attachment of a phosphopantetheinyl (4'-PP) arm to a variety of synthases and other proteins is a key posttranslational protein modification. The 4'-PP is installed on the proteins post-translationally from coenzyme A (CoA) on a conserved serine residue by action of phosphopantetheinyl transferase (PPTase) enzymes. Phosphopantetheinylation is essential for synthase activity, and removal of the PPTase gene precludes natural product synthesis in microorganisms, or in the case of fatty acid biosynthesis, renders the organism unviable. PPTase enzymes belong to a distinct structural superfamily. Within bacteria, these enzymes are grouped into two classes based upon primary structure, the AcpS-Type and Sfp-Type PPTases. […]
In search of small molecule Sfp-PPTase inhibitors, a fluorescence quenching assay was developed for detection of Bacillus subtilis Sfp-PPTase enzymatic activity in a miniaturized high-throughput format. […]
In this assay, compounds were evaluated by monitoring of fluorescence transfer to whole carrier protein substrates via polyacrylamide gel electrophoresis. […]
The SDS-PAGE based assay detects the direct incorporation of a fluorescent label into a carrier protein substrate. […] The images are analysed by fluorescent densometry using the ImageJ software package available from the NIH.
`COc1ccnc(NC(=S)N2CCN(c3ncc(C(F)(F)F)cc3Cl)CC2)c1` was tested, and the Potency was 2140 nM (active).
In the case of `Cc1cc(C)nc(NC(=S)N2CCN(c3ccc(Cl)cc3C(F)(F)F)CC2)c1`, the Potency is reported as 1070 nM (active).
